The sample as a whole holds a higher share of hits than the screen did.
ROS inducer – inducers of reactive oxygen species in cancer cells; U2OS ROS induction, H2DCF-DA fluorescence; ROS induction (% of piperlongumine), % at 10 µM; 2% of 46,000 active; AID 624156; in the data active = ROS induction above about 79%, passing the limit was not always enough;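 note: 0% = DMSO vehicle median and 100% = reference compound median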
PD-1 reversal – activators reversing PD-1 mediated T-cell inhibition; primary human CD4 T cells, PD-L1 beads, CellTiter-Glo 96 h; activation, % (test concentration not listed); 29,000 tested, under 10 active; call rule not given here;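 note: 0% = median vehicle wells and 100% = positive control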
Active calls of the source: *; . = not tested or not shown.

SMILES	ROS inducer	PD-1 reversal
O=C(Nc1ccc2c(c1)OCO2)c1cncc(NS(=O)(=O)c2ccccc2)c1	-3.2	.
COc1cc(OC)c(NC(=O)c2c(C)nn(-c3ccccc3)c2-n2cccc2)cc1Cl	26.2	.
CC1CCc2c(sc3ncnc(NCCCOC(C)C)c23)C1 (centres undefined)	62.1	-6.2
O=C1c2ccccc2NC(c2ccccc2)N1N=C1CCCCCC1 (centres undefined)	95.8*	0.0
CC(C)=CCC/C(C)=C/CCC1(C)Oc2c(c(O)cc3c2CN(C(CCC(=O)O)C(=O)O)C3=O)CC1O (centres undefined)	-4.1	-0.6
C[C@@H]1CN([C@H](C)CO)C(=O)Cc2cc(NC(=O)CCCCCC(=O)Nc3ccccc3N)ccc2O[C@@H]1CN(C)Cc1ccc(Cl)c(Cl)c1	83.7*	-3.1
COc1ccc(-n2c(SCc3nc4ccccc4s3)nnc2-c2cccnc2)cc1	13.9	-2.6
COc1ccc([Si](C)(C)[C@H]2[C@H](CCO)O[C@@]3(C(=O)N(Cc4ccccc4)c4ccc(N5CCOC5=O)cc43)[C@@H]2C)cc1	35.9	.
Cc1noc(C)c1S(=O)(=O)Nc1ccc2c(c1)C(=O)N([C@H](C)CO)C[C@H](C)[C@@H](CN(C)Cc1ccc(Cl)c(Cl)c1)O2	72.2	-4.4
COc1ccc2[nH]c3c(=O)n(CCc4ccc(Cl)cc4)cnc3c2c1	-3.0	.
O=C(O)c1cccc(S(=O)(=O)NCC2CCCO2)c1 (centres undefined)	10.7	1.3
C[C@@H]1CN([C@H](C)CO)C(=O)Cc2cc(NS(=O)(=O)c3ccc(F)cc3)ccc2O[C@@H]1CN(C)Cc1ccc2c(c1)OCO2	19.1	-0.3
COC(=O)COc1cccc(NC(=O)c2ccccc2F)c1	3.3	-0.6
COc1ccc(NC(=O)Nc2ccc3c(c2)CC(=O)N([C@@H](C)CO)C[C@@H](C)[C@@H](CN(C)S(=O)(=O)c2cn(C)cn2)O3)cc1	90.2*	1.3
Cc1cc2nc(NC3=NC(O)C=C(CSc4nc5ccccc5[nH]4)N3)nc(C)c2cc1C (centres undefined)	-0.4	.
CC1CCCCN1C(=O)c1ccccc1NS(=O)(=O)c1ccc2ccccc2c1 (centres undefined)	3.6	.
COCCOC(=O)N1C(=O)[C@@]2(c3cc(C#CCC(C(=O)OC)C(=O)OC)ccc31)[C@H](c1ccc(O)cc1)N1[C@H](c3ccccc3)[C@H](c3ccccc3)OC(=O)[C@H]1[C@@H]2C(=O)N1CCc2cc(OC)c(OC)cc2C1	41.2	.
CCOc1ccc(S(=O)(=O)N2CCCCC2)cc1-c1nc2c(C(C)(C)C)nn(C)c2c(=O)[nH]1	169.8*	.
COc1ccc(-c2cc(C(F)F)n3ncc(C(=O)Nc4cccc(S(=O)(=O)N5CCOCC5)c4)c3n2)cc1	132.6*	-2.2
CCOc1ccc(NC(=O)Cn2cnc3scc(-c4ccc5ccccc5c4)c3c2=O)cc1	14.5	0.1
COc1ccc(CSc2nnc(CSc3cccs3)n2C)cc1	87.3*	0.9
COC(=O)[C@]1(Cc2ccc(O)c(CC=C(C)C)c2)OC(=O)C(=O)C1c1ccc(O)cc1 (some centres undefined)	0.0	-1.2
Cc1noc(C)c1NC(=O)Nc1cccc2c1O[C@H](CN(C)Cc1ccc(Oc3ccccc3)cc1)[C@@H](C)CN([C@@H](C)CO)C2=O	87.5*	-5.1
Cc1noc(C)c1NC(=O)N(C)C[C@@H]1Oc2c(NC(=O)Nc3ccc4c(c3)OCO4)cccc2C(=O)N([C@@H](C)CO)C[C@H]1C	115.5*	3.9
COc1ccc(S(=O)(=O)N(C)C[C@@H]2Oc3ccc(N(C)C)cc3CC(=O)N([C@H](C)CO)C[C@H]2C)cc1	95.5*	-4.1
SMILES	ROS inducer	PD-1 reversal
CCOC(=O)c1ccc2nc(C(F)(F)F)nc(N3CC(C)OC(C)C3)c2c1 (centres undefined)	107.9*	-1.5
CSc1ccc(C2N[C@@H](C(=O)O)C(C)(C)S2)cc1 (some centres undefined)	14.0	-0.6
Cc1ccc2oc(C(=O)Nc3sc4c(c3C(=O)NC3CCS(=O)(=O)C3)CCC4)c(C)c2c1 (centres undefined)	29.1	-10.9
Cc1cc(C)c(NC(=O)c2cc(S(=O)(=O)N3CCc4ccccc43)ccc2F)c(C)c1	11.4	.
C[C@H](CO)N1C[C@H](C)[C@H](CN(C)Cc2ccc(-c3ccccc3)cc2)Oc2ccc(NC(=O)Cc3cn(C)c4ccccc34)cc2CC1=O	1.8	1.0
COC(=O)c1c(NC(=O)C2CC(=O)NN2Cc2ccccc2)sc2c1CCC(C)C2 (centres undefined)	40.3	-5.6
COCCOC(=O)N1C(=O)[C@@]2(c3ccccc31)[C@H](c1ccccc1OCCO)N1[C@H](c3ccccc3)[C@H](c3ccccc3)OC(=O)[C@H]1[C@@H]2C(=O)N1CCCCCCC1	103.4*	.
O=C(CCCCCC(=O)Nc1ccccc1O)N/N=C/c1ccc2c(c1)CCO2	26.7	.
CC/C=C\CC1C(=O)C=C/C1=C/CCCCCCC(=O)O (centres undefined)	15.4	3.2
Cc1noc(C)c1S(=O)(=O)Nc1ccc2c(c1)C(=O)N([C@H](C)CO)C[C@@H](C)[C@@H](CN(C)Cc1ccc(Cl)c(Cl)c1)O2	101.3*	-0.5
COc1ccc(C#Cc2ccc3c(c2)[C@]2(C(=O)N3)[C@H](c3ccc(OCCO)cc3)N3[C@H](c4ccccc4)[C@H](c4ccccc4)OC(=O)[C@H]3[C@@H]2C(=O)N2CCN(c3ncccn3)CC2)cc1	18.8	.
O=C(NCc1ccccn1)c1cc(-c2ccccc2)on1	-6.6	1.5
COc1ccc([Si](C)(C)[C@@H]2[C@@H](CCO)O[C@]3(C(=O)N(Cc4ccccc4)c4ccc(N5CCOC5=O)cc43)[C@H]2C)cc1	14.9	.
C[C@H](CO)N1C[C@H](C)[C@H](CN(C)S(=O)(=O)c2ccc(F)cc2)Oc2ccc(NC(=O)Nc3ccc(F)cc3)cc2CC1=O	-3.8	-2.0
CCOC(=O)c1ccc2nc(C(F)(F)F)nc(NCc3ccc(Cl)cc3)c2c1	9.9	0.3
COc1ccccc1-c1nnc(SCC(=O)Nc2ccc(Cl)cc2Cl)n1-c1ccccc1	11.3	-0.7
Clc1cc(Cl)c2nc(Oc3cccc(N4CCOCC4)c3)sc2c1	-21.4	.
CCc1cccc(NC(=O)O[C@H]2[C@H](OC(=O)Nc3ccccc3)[C@@H](OC(=O)Nc3ccccc3)[C@@H](OC)O[C@@H]2CO)c1	54.9	.
O=C(CCSc1ccccc1)NCc1ccco1	-5.1	.
C[C@@H]1CN([C@@H](C)CO)C(=O)c2cccc(NC(=O)CCCCCC(=O)Nc3ccccc3N)c2O[C@H]1CN(C)Cc1ccc2c(c1)OCO2	104.8*	-1.0
COC(=O)c1ccccc1NC(=O)c1c(C)nn(-c2ccccc2)c1-n1cccc1	126.1*	.
CC(=O)N1/C(=C/c2ccc(N(C)C)cc2)C(=O)c2ccccc21	150.9*	.
COc1ccc([Si](C)(C)[C@@H]2[C@@H](CCO)O[C@]3(C(=O)N(Cc4ccc(NC(C)=O)cc4)c4ccccc43)[C@H]2C)cc1	93.2*	.
CS(=O)(=O)N(CC(=O)Nc1ccccc1C(=O)N1CCOCC1)c1cc(C(F)(F)F)ccc1Cl	6.4	0.2
CN(Cc1ccccc1)c1sc(S(C)(=O)=O)nc1S(=O)(=O)c1ccc(Cl)cc1	-1.9	.
Cc1noc(C)c1NC(=O)N(C)C[C@@H]1Oc2c(NC(=O)Nc3ccc4c(c3)OCO4)cccc2C(=O)N([C@H](C)CO)C[C@@H]1C	-4.7	1.6
C[C@H](CO)N1C[C@H](C)[C@H](CN(C)Cc2ccc(Oc3ccccc3)cc2)Oc2c(NC(=O)Nc3ccc(F)cc3)cccc2C1=O	12.1	-1.7

Source: PubChem
